Source: PubChem (National Center for Advancing Translational Sciences (NCATS))
ASM inhibitor – human S-ASM enzyme inhibition. P17405. placental ASM, HMU-PC fluorogenic substrate, 60 min. Potency, µM (highest dose often 57.5 µM), without a hit: top-dose activity change, negative = inhibition, hits mostly inhibitors. 340,000 compounds, 0.006% hits. AID 504937; also: potency is read from the fitted curve at half-maximal effect
Target sequence (P17405 47-631 limits assumed): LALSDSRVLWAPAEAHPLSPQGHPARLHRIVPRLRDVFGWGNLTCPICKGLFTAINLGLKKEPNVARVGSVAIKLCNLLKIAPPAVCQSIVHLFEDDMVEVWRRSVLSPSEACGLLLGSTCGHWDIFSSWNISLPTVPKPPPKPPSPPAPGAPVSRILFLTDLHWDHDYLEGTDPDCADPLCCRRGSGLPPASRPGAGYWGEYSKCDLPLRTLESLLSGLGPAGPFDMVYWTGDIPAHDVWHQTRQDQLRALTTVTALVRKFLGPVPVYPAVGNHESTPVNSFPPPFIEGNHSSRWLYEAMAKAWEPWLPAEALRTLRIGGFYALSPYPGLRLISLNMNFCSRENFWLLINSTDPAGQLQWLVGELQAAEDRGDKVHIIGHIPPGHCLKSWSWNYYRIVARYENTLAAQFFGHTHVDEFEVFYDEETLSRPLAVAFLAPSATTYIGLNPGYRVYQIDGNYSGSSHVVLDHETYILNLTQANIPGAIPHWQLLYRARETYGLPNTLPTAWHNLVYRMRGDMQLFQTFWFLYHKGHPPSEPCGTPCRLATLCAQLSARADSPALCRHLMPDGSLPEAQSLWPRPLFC
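Human placenta-derived ASM preincubated with compound 10 min at room temperature, then reacted with 9 uM (final) fluorogenic HMU-PC substrate for 60 min at 37 C. Stop solution raises pH to 10; fluorescence read at Ex 386/Em 447 nm.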
DT40 TDP1 no CPT – qHTS for Inhibitors of human tyrosyl-DNA phosphodiesterase 1 (TDP1): qHTS in cells in absence of CPT; 420,000 compounds, 15% hits; DT40 Tdp1-/- hTDP1 cells, no CPT, ATP luminescence, 48 h; Potency, µM (doses to about 46.2 µM), without a hit: top-dose activity change, negative = growth inhibition, most hits filed as inhibitors; also: potency is read from the fitted curve at half-maximal effect; % is scaled to controls: 0 for no effect and ±100 for the full control effect; nearly all actives have a fitted effect of over 55% in size
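Compound effects on proliferation are scored in DT40 Tdp1-/-;hTDP1 cells in the absence of CPT. ATP levels (CellTiter-Glo luminescence) are recorded after a ≥48 hr, 37 °C incubation.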
TGFb inhibitor – inhibitors of TGF-b signaling; HepG2 CAGA-GFP TGF-b/SMAD3 reporter, GFP fluorescence, 18 h; TGF-beta stimulated, 500 pg/mL final; Potency, µM (top dose mostly 46.1 µM), without a hit: at the top dose activity, negative = inhibition, usual class: inhibitors; 410,000 compounds, 1.2% hits; AID 588855; also: potency is read from the fitted curve at half-maximal effect; % is scaled to controls: 0 for no effect and ±100 for the full control effect; nearly all actives have a fitted effect of over 65% in size
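HEPG2 CAGA-GFP cells (1000/well, DMEM with 1% FBS) were pre-incubated 2 h at 37 degrees C, given compound by pin tool, then stimulated with TGF-beta at 500 pg/mL final for 18 h before per-cell GFP fluorescence imaging.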
HepG2 tox – kills HepG2 cells in TGF-b inhibitor counter-screen; Potency, µM (titrated, usually from 46.1 µM), without a hit: at the top dose activity change, negative = cytotoxicity, most hits filed as cytotoxic; HepG2 CAGA-GFP viability, ATP luminescence, 18 h; 410,000 compounds, 0.76% hits; AID 588856; also: potency is read from the fitted curve at half-maximal effect
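CellTiter-Glo luminescence gave cytotoxicity after 18 hours at 37 degrees C. The cells were HepG2 CAGA-GFP in 1% FBS DMEM, stimulated with 500 pg/mL TGF-beta after compound addition. %Activity was normalised to no-cell wells (complete cell-killing) and DMSO (no toxicity), and curves were fitted and classified.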
TDP1 cell CPT – DT40-hTDP1 cell growth loss with CPT | Potency, µM (series often up to 46.2 µM), for inactives: at the highest dose activity change, negative = growth inhibition, usual class: inhibitors | 420,000 compounds, 12% hits | chicken DT40 Tdp1-/-;hTDP1 cells + 20 nM CPT, ATP luminescence, 48 h; also: potency is read from the fitted curve at half-maximal effect; % is scaled to controls: 0 for no effect and ±100 for the full control effect; nearly all actives have a fitted effect of over 55% in size
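Cell growth measured by CellTiter-Glo luminescence after a minimum 48 h, 37 C compound exposure with 20 nM CPT in Tdp1-knockout DT40 cells stably expressing hTDP1, seeded 400/well; qHTS titration format.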
IL1B secr inh – blocks inflammasome-driven IL-1 beta release; 360,000 compounds, 4.7% hits; activity change, % at 57.5 µM; AID 743279; THP-1 LPS/ATP IL-1B secretion, AlphaLISA, 16 h; hits give low values; in the data active = activity change below about -50%; inconclusive = mostly about -30% to -49%; also: % is scaled to controls: 0 for no effect and ±100 for the full control effect
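Secreted IL-1B measured by AlphaLISA bead assay after 16 h compound exposure of THP-1 cells; compounds (final up to 57.5 uM) added 1 h before LPS (250 ng/mL) and ATP (1.25 mM) stimulation; lower signal means less secretion.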
Active calls of the source: *; ? = inconclusive; nt = no result shown. Most compounds without a hit are left out; they make up all but 19% or so of the library. Unless noted, calls follow the shape of the dose curve; as a rule, active = well fitted curve in the direction sought with a large enough effect; inconclusive = small, poorly fitted or top-dose-only effect, or another doubt; inactive = no such curve, though single readings can be large; an effect the other way counts as inactive or inconclusive.

SMILES | ASM inhibitor | DT40 TDP1 no CPT | TGFb inhibitor | HepG2 tox | TDP1 cell CPT | IL1B secr inh
COc1ccc(NC(=O)Cn2c(=O)n(C(C)C)c(=O)c3oc4ccccc4c32)cc1Cl | nt | 16µM* | ? | -5% | ? | nt
CCOc1ccc2nc(NC(=O)CSc3ccccc3)sc2c1 | -12% | 26µM* | 20% | -11% | ? | -9
CCOc1ccccc1OCCCC(=O)N1CCN(S(=O)(=O)c2ccc(Cl)cc2)CC1 | 0% | 18µM* | -24% | -7% | ? | -12
CC1(C)CC(=O)C=C(/C=C/c2ccccc2)C1 | 0% | -16% | 3% | -6% | 23µM* | -23
CNC(=O)NC(=O)C(NC1CCCc2ccccc21)c1ccccc1 (configuration not stated) | 10% | -3% | 9% | -1% | -21% | 20
CC1CC(C)CN(C(=O)c2cccc(S(=O)(=O)N(C)c3ccccc3)c2)C1 (configuration not stated) | 2% | 5.8µM* | 2% | -5% | 8.2µM* | 3
Brc1ccc[n+](CCc2ccccc2)c1 | nt | -24% | 17% | -21% | -7% | nt
Cn1c(=O)cc(SCC(=O)N2CCN(c3ccccn3)CC2)c2ccccc21 | -1% | ? | -2% | -22% | ? | -50*
COc1ccc(C(=O)NCC(=O)N/N=C(C)\C=C\c2ccccc2)cc1OC | -2% | 0% | -20% | -3% | 11% | ?
COc1ccc(N2CCN(C(=O)COC(=O)c3c(-c4ccccc4)noc3C)CC2)cc1 | -2% | ? | -5% | -38% | ? | -8
CCCCNC(=O)c1sc2ncnc(N3CCc4ccccc4C3)c2c1C | 1% | 8.2µM* | -4% | -7% | 15µM* | -12
CCn1c(CCl)nc2cc(S(=O)(=O)N3CCOCC3)ccc21 | 8% | 2.9µM* | -1% | -27% | 7.3µM* | -101*
Cc1cccc(NC(=O)CSc2nc3ccccc3nc2N2CCCCC2)c1 | 0% | ? | -10% | -38% | 29µM* | -4
CCCCn1nnnc1C(c1cc2ccccc2o1)N1CCN(c2ncccc2C#N)CC1 (configuration not stated) | nt | 18µM* | nt | nt | ? | -3
O=c1[nH]c(Cc2ccccc2)nc2c1oc1ccccc12 | 0% | ? | ? | -4% | 6.5µM* | 0
C[C@@H](C(=O)NCCc1ccccc1F)N1C(=O)N2CCc3c([nH]c4ccccc34)[C@@]2(C)C1=O | -7% | 9.2µM* | ? | -29% | 12µM* | -10
CCCCn1c(N)c(N(CCOC)C(=O)c2ccc(-c3cccc(C(F)(F)F)c3)o2)c(=O)[nH]c1=O | 35% | -24% | 1% | -5% | 1% | -13
Cc1ccc(C)c(NC(=S)NC(C)C(c2ccccc2)N2CCN(C)CC2)c1 (configuration not stated) | -2% | ? | 2% | -30% | ? | -62*
C[C@@H](NC(=O)c1coc(=O)c(Br)c1)c1ccccc1 | 218% | 0.73µM* | ? | 13µM* | 0.46µM* | -6
COc1cc(/C=N/n2c(C)nc3ccccc3c2=O)ccc1O | -1% | -3% | 6% | 3% | -15% | -25
COC(=O)c1cc(S(=O)(=O)N2CCN(c3ccc(F)cc3)CC2)cn1C | 1% | ? | -29% | -22% | ? | 21
C(=C\c1ccccc1)/CN1CCN(C(c2cccc3ccccc23)c2nnnn2Cc2ccccc2)CC1 (configuration not stated) | nt | 16µM* | ? | -2% | 16µM* | ?
COc1ccc(CCNC(=O)COc2ccc(C)nc2[N+](=O)[O-])cc1 | -1% | -9% | -16% | -19% | -15% | -27
COC(=O)C1CN(C(=O)c2ccc(OC(F)F)cc2)c2ccccc2O1 (configuration not stated) | -1% | 4% | 5% | 3% | 6% | 5
Cc1cccc2sc(NC(=O)c3cc(S(=O)(=O)N(C)C)ccc3N3CCCC3)nc12 | -1% | 18µM* | ? | -28% | ? | -124*
SMILES | ASM inhibitor | DT40 TDP1 no CPT | TGFb inhibitor | HepG2 tox | TDP1 cell CPT | IL1B secr inh
OC(COc1ccc(OCC(O)CN2CCN(Cc3ccccc3)CC2)cc1)CN1CCN(Cc2ccccc2)CC1 (configuration not stated) | -1% | ? | -2% | 29% | ? | ?
O=C(NCC1COc2ccccc2O1)c1cc(S(=O)(=O)N2CCOCC2)c(Cl)cc1Cl (configuration not stated) | -3% | -27% | 9% | -7% | ? | -8
CCn1c(=N)n(CC(=O)c2ccco2)c2ccccc21 | 0% | ? | 7% | -13% | 13µM* | 18
CC(CN1CCOCC1)OC(=O)c1ccccc1Cl (configuration not stated) | -1% | 0% | -2% | -1% | 13% | -18
FC(F)(F)c1ccc(CN2C[C@@H]3C(c4ccc(Cl)nc4)C4(c5cccnc5)CC3(C4)[C@H]2c2ccccc2)cc1 (some centres not stated) | ? | 16µM* | ? | -29% | ? | -12
O=C(N/N=C/c1cccc(Oc2ccccc2)c1)c1cccc(Br)c1 | -4% | 21µM* | ? | -18% | ? | 6
COc1ccc(-c2cc(=O)oc3cc(OCC(=O)Nc4ccc(CCO)cc4)ccc23)cc1 | -3% | 0.52µM* | -6% | -13% | 3.7µM* | 64
Cc1cc2cc(CN(Cc3cccs3)C(=S)NCC3CCCO3)c(=O)[nH]c2cc1C (configuration not stated) | -13% | ? | ? | -4% | ? | -66*
CCOCCn1c(CN2CCN(C(=O)c3ccco3)CC2)nc2c1c(=O)n(C)c(=O)n2C | -3% | -3% | -6% | -24% | -13% | 23
CN(Cc1ccccc1)C(=O)c1ccc2c(c1)N(Cc1ccccc1F)C(=O)c1ccccc1S2(=O)=O | nt | 9.2µM* | -25% | -14% | ? | nt
Cc1ccccc1Nc1cccc2nonc12 | -7% | -25% | 0% | -42% | 2% | -52*
COc1ccc(-c2cc(-c3cc(OC)ccc3O)[nH]n2)cc1 | -1% | ? | ? | -14% | 21µM* | -8
COc1cc(NC(=O)c2cc([N+](=O)[O-])ccc2NC(=O)CNC2CCCCC2)cc(OC)c1 | -1% | 16µM* | -28% | -1% | 21µM* | 15
